Test results taken from PubChem BioAssay (NCATS).
Where “and” joins values, the source holds several entries; their conditions need not be identical. Equal entries are not always repeated. Records with an inconclusive call do not appear. Values without a mark were called inactive. Calls of active or inactive are those of the source. Calls come from the whole dose curve; as a rule, active = well fitted cell-killing curve with a large enough effect; inconclusive = small, poorly fitted or top-dose-only effect, or effect the other way; inactive = no such curve, though single readings can be large or run the other way.

Assays:
[1] = Viability qHTS for spleen associated tyrosine kinase inhibitor (SYKi) naive MV4-11 cells (AID 1963823); note: nearly all actives have a fitted effect of over 40% in size
In short: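 SYKi-naive MV4-11 AML cells, 500 per well, were exposed to library compounds for 72 hr at 37 C, 5% CO2. Viability was then read by CellTiter-Glo luminescence after 10 min at room temperature.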

[2] = Viability qHTS for spleen associated tyrosine kinase inhibitor (SYKi) drug resistant MV4-11 cells (AID 1963824); note: nearly all actives have a fitted effect of over 35% in size
In short: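 CellTiter-Glo luminescence, read 10 min after reagent addition, reports viability after a 72 hr compound exposure. Cells are an MV4-11 line made resistant to SYK inhibition, seeded at 500 per well onto compound-containing plates.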
Potency is the fitted concentration of half-maximal effect.

SMILES | Potency [1] | Potency [2] | viability (% of control) [1] | viability, % of control [2]
Cc1ccc(-c2c(C(=O)CF)n(CCCO)c3ncnc(N)c23)cc1 | 3.66 µM (active) | 10.3 µM (active) |  | 
COC(=O)[C@@H](O)[C@H]1[C@@]2(C)CC3(O)[C@@H](C(=O)[C@H]2O)[C@]24O[C@]25CC(=O)O[C@@H](c2ccoc2)[C@]5(C)CCC4[C@]13C (some centres not stated) | inactive | inactive |  | 
NC(=O)c1ccc(OCC2NC(=O)C3CCCN3C2=O)cc1 (configuration not stated) | inactive | inactive |  | 
CCN(CC)Cc1cccc(/C=C/c2nc3ccc(F)cc3c(=O)n2-c2ccccc2Cl)n1 | 11.6 µM (active) | 9.2 µM (active) |  | 
C=C(C)C(=O)O[C@H]1C[C@@](C)(O)C2(O)CCC(C)(/C=C3/OC(=O)C(COC)=C31)O2 (some centres not stated) | 0.718 µM (active) | 0.453 µM (active) |  | 
CN(CC1COCCO1)S(=O)(=O)Nc1ccc2ccc3ncc(-c4cnn(C)c4)cc3c(=O)c2c1 (configuration not stated) | 0.164 µM (active) | 0.651 µM (active) |  | 
CC(C)=CCC[C@](C)(O[C@@H]1O[C@H](CO[C@@H]2OC[C@H](O)[C@H](O)[C@H]2O)[C@@H](O)[C@H](O)[C@H]1O)[C@H]1CC[C@]2(C)[C@@H]1[C@H](O)C[C@@H]1[C@@]3(C)CC[C@H](O[C@@H]4O[C@H](CO)[C@@H](O)[C@H](O)[C@H]4O[C@@H]4O[C@H](CO)[C@@H](O)[C@H](O)[C@H]4O)C(C)(C)[C@@H]3CC[C@]12C | inactive | inactive |  | 
C[C@@H]1CC[C@H]2C(C)(C)[C@H](O)[C@H](O)C[C@]2(C)[C@@]12Cc1c(O)cc3c(c1O2)CNC3=O | inactive | inactive |  | 
CC1(C)CC[C@]2(C(=O)O[C@@H]3O[C@H](CO)[C@@H](O)[C@H](O)[C@H]3O)CC[C@]3(C)C(=CCC4[C@@]5(C)C[C@H](O)[C@H](O[C@@H]6OC[C@@H](O)[C@H](O)[C@H]6O)[C@@](C)(CO)C5CC[C@]43C)C2C1 (some centres not stated) |  |  | 96.5% [at 9.25 µM] | 109% [at 9.25 µM]
CN[C@H]1CN(c2ccc3c(=O)c(C(=O)O)cn(-c4nccs4)c3n2)C[C@@H]1OC | 0.605 µM (active) | 0.428 µM (active) |  | 
C[C@@H]1O[C@@H](O[C@H]2[C@H](O)[C@@H](O)[C@H](OC(=O)[C@]34CCC(C)(C)C[C@H]3C3=CCC5[C@@]6(C)CC[C@H](O[C@@H]7O[C@H](C(=O)O)[C@@H](O)[C@H](O)[C@H]7O)C(C)(C)C6CC[C@@]5(C)[C@]3(C)CC4)O[C@@H]2CO)[C@H](O)[C@H](O)[C@H]1O (some centres not stated) |  |  | 72.1% [at 9.25 µM] | 75.6% [at 9.25 µM]
C=C(C)[C@@H](C)[C@H]1O[C@]23C[C@]4(CO2)C(CCC2[C@@]5(C)CC[C@H](O[C@@H]6OC[C@H](O)[C@H](O[C@@H]7O[C@H](CO)[C@@H](O)[C@H](O)[C@H]7O)[C@H]6O[C@@H]6O[C@@H](CO)[C@H](O)[C@H]6O)C(C)(C)C5CC[C@]24C)C3[C@@](C)(O)[C@@H]1OC(C)=O (some centres not stated) |  |  | 73.4% [at 9.25 µM] | 92.6% [at 9.25 µM]
Cc1nc(N2CCN(C(=O)c3ccco3)CC2)c2c3c(sc2n1)CCCC3 | 9.2 µM (active) | 14.6 µM (active) |  | 
CNC(=O)O[C@H]1COc2ccc(N3CCN(C4COC4)CC3)cc2[C@@H]1NC(=O)c1ccc(F)cc1 | inactive | inactive |  | 
C=C1CC23CC1CCC2C12OC(=O)C(C)(C(O)C(O)C1O)C2C3C(=O)O (configuration not stated) | inactive | inactive |  | 
Cc1c(NC(=O)c2cc3c(s2)CCCC3)cccc1-c1cn(C)c(=O)c(Nc2ccc(C3C(=O)N(C)CCN3C)cc2)n1 (configuration not stated) | 20.6 µM (active) and 20.9 µM (active) | 7.31 µM (active) and 16.6 µM (active) |  | 
CCOC(=O)C(CCc1ccccc1)NC(C)C(=O)N1C(=O)N(C)CC1C(=O)O (configuration not stated) | inactive | inactive |  | 
COC(=O)C1=CO[C@@H](O[C@@H]2O[C@H](CO)[C@@H](O)[C@H](O)[C@H]2O)[C@@H]2[C@@H](C(=O)O)CC[C@H]12 | inactive | inactive |  | 
c1nc(NCC2CCOC2)c2cc(-c3ccc4c(c3)OCO4)ccc2n1 (configuration not stated) | 20.6 µM (active) | 18.4 µM (active) |  | 
C=C1CCC2[C@](C)(CCC[C@@]2(C)C=O)[C@H]1CC/C(C)=C/CO (some centres not stated) | 20.6 µM (active) | 20.6 µM (active) |  | 
COC1=CC(=O)O[C@@H](/C=C/c2ccccc2)[C@@H]1O | inactive | inactive |  | 
